Measured values reported in PubChem BioAssay (NCI).
Compounds without any hit were thinned out: in the full panel of roughly 83,000, 20% have a hit.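 How to read the values: 0–100, growth inhibition (40 = 60% inhibited); 0, no net growth; -100 to 0, cell death (-40 = 40% of starting cells died; -100 = all dead).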 The source made the active and inactive calls.

tested on: HCT-15 colon; experiment: NCI-60 one-dose screen, 48 h (100 = growth as untreated, 0 = no growth, -100 = all killed); conditions: 10 µM unless noted
Method: Growth inhibition of the HCT-15 human tumor cell line is measured as a screen for anti-cancer activity. Cells are grown in 96 well plates and exposed to the test compound for 48 hours. Compounds are tested at a single concentration, which is 10^-5 M for most compounds. The reported endpoint is percent growth (GI% or GIPRCNT), where numbers from 0 - 100% represent growth inhibition, and numbers from -100% - 0 represent cell death. For example, a value of 40 represents 60% growth inhibition. A value of 0 means no net growth occurred over the course of the experiment. A value of -40 indicates 40% of cells at the beginning of the experiment died by the end of the experiment. A value of -100 means all cells are dead at the end of the experiment.
NCI-60 Human Tumor Cell Lines Screen was performed using the standard one-dose NCI protocol, which is described in more detail at https://dtp.cancer.gov/discovery_development/nci-60/default.htm.
Compounds with GIPRCNT values below 10 were considered active. Activity score was based on GIPRCNT using the following formula: […]
Score is 0 for GIPRCNT values of 100 or above, 50 for GIPRCNT values of 0, and 100 for GIPRCNT values of -100.

| Compound | growth |
| --- | --- |
| CC(C)(C)Nc1c(-c2cccs2)nc2ncccn12 | 102% (inactive) |
| CC(NNC(C)c1ccccc1)c1ccccc1 (stereo not given) | 105% (inactive) |
| O=C(O)COc1ccc(-c2cssc2=S)cc1 | 99.4% (inactive) |
| C/C(=N/NC(=S)Nc1ccccc1)c1nc2ccc(Cl)cc2[nH]1 | 0.555% (active) |
| Cc1nn(-c2ccc(Cl)cc2)c2ncnc(N/N=C/c3cccc([N+](=O)[O-])c3)c12 | 100% (inactive) |
| COc1ccc(C2NN=C3c4ccccc4CCC32)cc1 (stereo not given) | 40% (inactive) |
| Cn1cc(-c2cnc3ccc(NC(=O)Nc4ccc(F)c(Br)c4)cc3n2)cn1 | 19.3% (inactive) |
| Cn1c(=O)c2[nH]c(C3CC=CCC3)nc2n(C)c1=O (stereo not given) | 106% (inactive) |
| O=[N+]([O-])c1cc(Cl)c2[nH]c3c(Cl)cc([N+](=O)[O-])cc3c2c1 | 11.3% (inactive) |
| COc1cc(-c2nn(-c3cccc(NC(=O)c4cccc(C(F)(F)F)c4)c3)cc2-c2ccncc2)ccc1Cl | 12.8% (inactive) |
| C=C[C@@H]1C[C@H](O)Cc2cc(F)ccc2N1 | 96.4% (inactive) |
| Cn1cnc2c(N3CCN(C(=O)OCc4ccc5c(Cl)cc(Cl)c(O)c5n4)CC3)nc(Cl)nc21 | 30.5% (inactive) |
| COc1cc(C2NN=C3c4ccccc4CCC32)cc(OC)c1OC (stereo not given) | 72.4% (inactive) |
| CCCOC(=O)n1cccc1 | 107% (inactive) |
| CC(C)(C)n1cc(-c2ccnc(NCCNS(=O)(=O)c3ccc(C(F)(F)F)cc3)c2)c(-c2cccc(O)c2)n1 | 11.7% (inactive) |
| COc1ccc(/C=C\c2cc(OC)c(OC)c(OC)c2)cc1OC(=O)c1cccc(Cn2cc(CCOC(=O)c3cccc(Cn4nnc5c4C(=O)c4ccccc4C5=O)c3)nn2)c1 | 10.5% (inactive) |
| CCN(CC)c1ccc(CNc2ccnc3ccccc23)cc1 | 58.6% (inactive) |
| c1cc(C2=N[C@@H]3c4ccccc4C[C@@H]3O2)nc(C2=N[C@@H]3c4ccccc4C[C@@H]3O2)c1 | 94.7% (inactive) |
| N#Cc1c(-c2ccccc2)nc(SCC(=O)N2CCN(c3ccccc3)CC2)[nH]c1=O | 107% (inactive) |
| Clc1ccc(-c2nc3ccccc3s2)cc1Cl | 96.6% (inactive) |

| Compound | growth |
| --- | --- |
| COc1ccc(CNCCCN2C(=O)c3ccc4c5c(ccc(c35)C2=O)C(=O)N(CCCNCCCCNCCCN)C4=O)c(OC)c1OC | 19.7% (inactive) |
| COc1ccc(C2=C(c3cc(OC)c(OC)c(OC)c3)C(=O)CC2)cc1 | 24.2% (inactive) |
| C=C1c2nc3ccccc3n2C=C(c2ccc(Cl)cc2)N1Cc1ccccc1 | 78.2% (inactive) |
| O=S(=O)(NCCNc1nccc(-c2c(-c3cccc(O)c3)nc3sccn23)n1)c1ccc(F)cc1 | 81% (inactive) |
| Nc1nc(Nc2cc(Cl)cc(Cl)c2)nn1S(=O)(=O)c1ccc2ccccc2c1 | 59.2% (inactive) |
| CCCCN(CCCC)C(=N)c1ccnc2ccccc12 | 101% (inactive) |
| O=C(O)Cc1cccc(=O)c(O)c1C(=O)O | 106% (inactive) |
| COc1cccc(-c2nc3sccn3c2-c2ccnc(NCCCNS(=O)(=O)c3ccc(C(F)(F)F)cc3)c2)c1 | 38.7% (inactive) |
| COc1cccc(-c2cc3c(O)cc(C#N)cc3[nH]2)c1 | 80.9% (inactive) |
| CCOC(=O)C1=C(C)NC(C)=C(C(=O)OCC)C1(C)C | 101% (inactive) |
| CCNc1nc(S(=O)(=O)CC)nc2ccccc12 | 92.3% (inactive) |
| COc1cc(-c2nn(-c3cccc(NC(=O)Nc4cc(C(F)(F)F)cc(C(F)(F)F)c4)c3)cc2-c2ccncc2)ccc1Cl | 2.59% (active) |
| Cc1nc2ncccc2nc1Nc1ccc(S(=O)(=O)Nc2ccccn2)cc1 | 123% (inactive) |
| Cc1ccc(Cc2c(C=O)nc(N)[nH]c2=O)c2ccccc12 | 101% (inactive) |
| COc1ccc(Nc2nn3c(-c4ccccc4)cc(-c4ccccc4)nc3c2C(N)=O)c(OC)c1 | 70.5% (inactive) |
| COc1cc(-c2nn(C(=O)NS(=O)(=O)c3ccccc3)cc2-c2ccncc2)ccc1Cl | 97.9% (inactive) |
| COc1ccc(C(=O)c2cc(OC)c3c(c2)OCO3)cc1O | 19.1% (inactive) |
| O=C(Nc1ccncc1)C(=O)c1cn(S(=O)(=O)c2ccc(Br)cc2)c2ccccc12 | 31% (inactive) |
| NNc1cccc(/C=C/c2ccccc2)cc1=O | 33% (inactive) |
| O=C(O)C1CCCCN1c1nc(Cl)nc(Cl)n1 (stereo not given) | 102% (inactive) |
